Measured values published in PubChem BioAssay (NCATS).
Results filed as inconclusive are left out. Activity calls are given as the source filed them. The call rests on the fitted dose curve; in most records, active means well fitted curve in the direction sought with a large enough effect; inconclusive means small, poorly fitted or top-dose-only effect, or another doubt; inactive means no such curve, though single readings can be large; an effect the other way counts as inactive or inconclusive.

Tests used:
[1] = qHTS of pediatric cancer cell lines to identify multiple opportunities for drug repurposing: Primary screen for TC32 cells (AID 1347089); further: nearly all actives have a fitted effect of over 60% in size
In short: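 In the primary qHTS, MIPE compounds were tested at 11 concentrations (0.78 nM to 46 µM) and NPC compounds at 8 (0.59 nM to 46 µM) on TC32 cells for 48 h. CellTiter-Glo luminescence gave viability.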

[2] = qHTS of pediatric cancer cell lines to identify multiple opportunities for drug repurposing: Primary screen for DAOY cells (AID 1347090); further: series mostly up to about 46 µM; nearly all actives have a fitted effect of over 55% in size
In short: (§1)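 Viability measured as metabolically active cells via CellTiter-Glo luminescence following 48 hours of compound exposure, 11-point dilutions in confirmatory testing. 500-1,000 cells/well plated 5 hours before dosing; controls were DMSO and 2.3 µM bortezomib.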

[3] = qHTS of pediatric cancer cell lines to identify multiple opportunities for drug repurposing: Primary screen for SJ-GBM2 cells (AID 1347091)
In short: as §1

[4] = qHTS of pediatric cancer cell lines to identify multiple opportunities for drug repurposing: Primary screen for A673 cells (AID 1347092); further: nearly all actives have a fitted effect of over 45% in size; further: potency means the concentration at half of the fitted maximal effect
In short: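 48 h compound exposure, A673, 500-1,000 cells/well, 37 degrees C/5% CO2. MIPE: 11-point, 0.78 nM-46 µM; NPC: 8-point, 0.59 nM-46 µM (final). Readout CellTiter-Glo luminescence after 15 min RT.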

[5] = qHTS of pediatric cancer cell lines to identify multiple opportunities for drug repurposing: Primary screen for SK-N-MC cells (AID 1347093); further: series mostly up to about 46 µM
In short: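 Metabolically active cells were quantified by ATP-dependent luminescence (CellTiter-Glo, 15 min at room temperature) following 48 h treatment. Cells had been plated at 500-1,000 per well and settled for 5 h beforehand.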

[6] = qHTS of pediatric cancer cell lines to identify multiple opportunities for drug repurposing: Primary screen for BT-37 cells (AID 1347094); further: series mostly up to about 57 µM
In short: (§2)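 Plated cells (500-1,000 per well, growth media) were allowed to settle for 5 hours, treated with compound dilutions for 48 hours, then lysed with CellTiter-Glo for 15 min at room temperature before luminescence reading.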

[7] = qHTS of pediatric cancer cell lines to identify multiple opportunities for drug repurposing: Primary screen for NB-EBc1 cells (AID 1347095)
In short: as §2

[8] = qHTS of pediatric cancer cell lines to identify multiple opportunities for drug repurposing: Primary screen for U-2 OS cells (AID 1347096); further: nearly all actives have a fitted effect of over 50% in size
In short: (§3)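 Viability after 48 h compound treatment at 37C, 500-1,000 cells/well, read as ATP luminescence with CellTiter-Glo. Primary screens used 11-point (MIPE, 0.78 nM-46 µM) or 8-point (NPC, 0.59 nM-46 µM) final concentrations; follow-up screens used 11-point dilutions.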

[9] = qHTS of pediatric cancer cell lines to identify multiple opportunities for drug repurposing: Primary screen for Saos-2 cells (AID 1347097); further: nearly all actives have a fitted effect of over 40% in size
In short: as §2

[10] = qHTS of pediatric cancer cell lines to identify multiple opportunities for drug repurposing: Primary screen for SK-N-SH cells (AID 1347098); further: nearly all actives have a fitted effect of over 65% in size; further: potency means the concentration at half of the fitted maximal effect
In short: (§4)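 Cells (500-1,000/well) rested 5 h, then received compounds for 48 h; metabolically active cells were measured by CellTiter-Glo luminescence. Final concentrations spanned up to 46 µM (MIPE, 11-point) or 0.59 nM-46 µM (NPC, 8-point) in primary screens, 11-point in follow-ups.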

[11] = qHTS of pediatric cancer cell lines to identify multiple opportunities for drug repurposing: Primary screen for LAN-5 cells (AID 1347100)
In short: as §3

[12] = qHTS of pediatric cancer cell lines to identify multiple opportunities for drug repurposing: Primary screen for BT-12 cells (AID 1347101); further: nearly all actives have a fitted effect of over 25% in size
In short: as §4

[13] = qHTS of pediatric cancer cell lines to identify multiple opportunities for drug repurposing: Primary screen for RD cells (AID 1347104); further: nearly all actives have a fitted effect of over 55% in size
In short: as §2

[14] = qHTS of pediatric cancer cell lines to identify multiple opportunities for drug repurposing: Primary screen for MG 63 (6-TG R) cells (AID 1347105); further: nearly all actives have a fitted effect of over 50% in size
In short: as §2

[15] = qHTS of pediatric cancer cell lines to identify multiple opportunities for drug repurposing: Primary screen for control Hh wild type fibroblast cells (AID 1347106);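 further: series mostly up to about 46 µM; a drop in luminescence marks cytotoxicity and a rise apparent proliferation; nearly all actives have a fitted effect of over 55% in size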
In short: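 Cells (500-1,000/well) in growth media were settled 5 h at 37 degrees C, then given compounds for 48 h. Viability was read as CellTiter-Glo luminescence. Primary runs used MIPE at 11 points (0.78 nM-46 µM) and NPC at 8 points (0.59 nM-46 µM); follow-ups used 11 points.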

[16] = qHTS of pediatric cancer cell lines to identify multiple opportunities for drug repurposing: Primary screen for Rh18 cells (AID 1347102); further: nearly all actives have a fitted effect of over 65% in size
In short: as §3

[17] = qHTS of pediatric cancer cell lines to identify multiple opportunities for drug repurposing: Primary screen for OHS-50 cells (AID 1347103); further: nearly all actives have a fitted effect of over 40% in size
In short: as §4

[18] = qHTS of pediatric cancer cell lines to identify multiple opportunities for drug repurposing: Primary screen for NB1643 cells (AID 1347099); further: nearly all actives have a fitted effect of over 50% in size; further: potency means the concentration at half of the fitted maximal effect
In short: as §2

Measured: Potency

CCCCOc1cc(C(=O)OCCN(CC)CC)ccc1N
not listed: [16] | [17] | [18]
inactive: all other assays above

CC(C)(C(=O)O)c1ccc(C(O)CCCN2CCC(C(O)(c3ccccc3)c3ccccc3)CC2)cc1 (stereo not given)
not listed: [11] | [18]
inactive: all other assays above

Cc1cccc(C)c1NC(=O)CN(CC(=O)O)CC(=O)O
not listed: [5] | [13] | [16]
inactive: all other assays above

O=C(O)[C@H](O)c1ccccc1
not listed: [6] | [16] | [17] | [18]
inactive: all other assays above

c1ccc(CN(CC2=NCCN2)c2ccccc2)cc1
not listed: [5] | [13] | [16]
inactive: all other assays above

CCCCCCCCCCCCOS(=O)(=O)O
not listed: [9]
inactive: all other assays above

NS(=O)(=O)c1cc2c(cc1C(F)(F)F)NC(Cc1ccccc1)NS2(=O)=O (stereo not given)
not listed: [5]
inactive: all other assays above

O=C(O)c1ccccc1O
not listed: [11] | [18]
inactive: all other assays above

CS(=O)(=O)c1ccc([C@@H](O)[C@@H](CF)NC(=O)C(Cl)Cl)cc1
not listed: [12] | [18]
inactive: all other assays above

CC(COc1ccccc1)NC(C)C(O)c1ccc(O)cc1 (stereo not given)
not listed: [5] | [16]
inactive: all other assays above

CC(C)(C)C(=O)C(Oc1ccc(Cl)cc1)n1ccnc1 (stereo not given)
active: [10] 24.4 µM
not listed: [5]
inactive: all other assays above

C[C@H]1O[C@H](O[C@H]2[C@H](O)[C@@H](O)[C@@H](O[C@H]3[C@H](O)[C@@H](O)[C@H](O)O[C@@H]3CO)O[C@@H]2CO)[C@H](O)[C@@H](O)[C@@H]1N[C@H]1C=C(CO)[C@@H](O)[C@H](O)[C@H]1O
not listed: [14] | [18]
inactive: all other assays above

NC(=O)N/N=C/c1ccc([N+](=O)[O-])o1
active: [4] 48.6 µM
not listed: [6] | [12] | [13]
inactive: all other assays above

OCC(O)CN1CCN(c2ccccc2)CC1 (stereo not given)
not listed: [11] | [18]
inactive: all other assays above

Nc1ccc(S(=O)(=O)Nc2nccs2)cc1
not listed: [13] | [18]
inactive: all other assays above

CN(N=O)C(=O)N[C@@H]1[C@@H](O)[C@H](O)[C@@H](CO)O[C@@H]1O
not listed: [5] | [11]
inactive: all other assays above

CCC(=O)Nc1ccc(O)cc1
not listed: [5] | [13]
inactive: all other assays above

CC1(C)Oc2ccc(C#N)cc2[C@@H](N2CCCC2=O)[C@@H]1O
not listed: [9]
inactive: all other assays above

NC(=O)c1ncn([C@@H]2O[C@H](CO)[C@@H](O)[C@H]2O)c1N
not listed: [13] | [18]
inactive: all other assays above

O=C(O)c1ccccn1
not listed: [10]
inactive: all other assays above

O=c1cc[nH]c(=S)[nH]1
active: [4] 0.001 µM | [18] 0.001 µM
not listed: [5] | [13]
inactive: all other assays above

CN1CCCCC1CCN1c2ccccc2Sc2ccc(S(C)=O)cc21 (stereo not given)
not listed: [10] | [13] | [16] | [17]
inactive: all other assays above

Cc1cc(CC(=O)O)n(C)c1C(=O)c1ccc(Cl)cc1
not listed: [5]
inactive: all other assays above

O=c1cc[nH]c(=O)[nH]1
not listed: [5]
inactive: all other assays above

CCOC(=O)c1ccc(O)cc1
not listed: [13] | [18]
inactive: all other assays above

CCN(CC)CCNC(C(=O)OCCC(C)C)c1ccccc1 (stereo not given)
not listed: [5] | [13]
inactive: all other assays above
